TDP1 inh – inhibitors of human tyrosyl-DNA phosphodiesterase TDP1; recombinant TDP1, AlphaScreen DNA substrate cleavage; Potency, µM (highest dose often 130 µM), inactives show at the top dose activity change, negative = inhibition, actives largely listed as inhibitors; Q9NUW8; 350,000 tested, 0.28% active; note: % is set by controls: 0 for no effect and ±100 for the full control effect; nearly all actives have a fitted effect of over 40% in size
Target sequence (Q9NUW8 whole entry, looked up): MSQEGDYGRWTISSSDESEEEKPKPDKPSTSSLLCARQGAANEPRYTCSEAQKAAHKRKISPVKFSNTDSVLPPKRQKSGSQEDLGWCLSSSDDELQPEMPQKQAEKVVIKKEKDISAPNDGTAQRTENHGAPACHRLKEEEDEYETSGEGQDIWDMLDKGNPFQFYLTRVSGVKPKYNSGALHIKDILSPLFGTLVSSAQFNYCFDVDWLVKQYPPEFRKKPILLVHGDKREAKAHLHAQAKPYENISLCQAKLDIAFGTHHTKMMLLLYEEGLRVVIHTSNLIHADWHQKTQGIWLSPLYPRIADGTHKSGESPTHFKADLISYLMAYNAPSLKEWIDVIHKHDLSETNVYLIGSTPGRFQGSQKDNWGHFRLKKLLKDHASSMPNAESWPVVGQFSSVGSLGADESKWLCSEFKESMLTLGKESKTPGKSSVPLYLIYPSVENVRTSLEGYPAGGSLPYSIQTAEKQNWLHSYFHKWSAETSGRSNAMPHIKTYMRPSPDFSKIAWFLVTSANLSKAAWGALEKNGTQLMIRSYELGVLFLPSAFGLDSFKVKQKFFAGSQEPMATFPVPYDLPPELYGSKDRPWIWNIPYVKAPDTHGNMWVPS
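Compounds were preincubated with Tdp1 (1 nM final) for 15 min at room temperature before substrate (15 nM final) started a 5 min reaction; beads (10 ug/ml final) were then added for 10 min before AlphaScreen detection.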
TDP1 cell noCPT – qHTS for Inhibitors of human tyrosyl-DNA phosphodiesterase 1 (TDP1): qHTS in cells in absence of CPT; DT40 Tdp1-/- hTDP1 cells, no CPT, ATP luminescence, 48 h; Potency, µM (top dose mostly 46.2 µM), for inactives: at the top dose activity change, negative = growth inhibition, actives largely listed as inhibitors; 420,000 tested, 15% active; AID 686978, 2013; note: % is set by controls: 0 for no effect and ±100 for the full control effect; nearly all actives have a fitted effect of over 55% in size
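Seeded 400 DT40-hTDP1 cells/well (vehicle DMSO, no 20 nM CPT); pinned compounds; ≥48 hr at 37 °C; CellTiter-Glo luminescence as viability measure.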
TDP1 cell CPT – growth inhibition of DT40 Tdp1-/-;hTDP1 cells with camptothecin (screen for TDP1 inhibitors); 420,000 tested, 12% active; Potency, µM (highest dose often 46.2 µM), for inactives: top-dose activity change, negative = growth inhibition, actives largely listed as inhibitors; chicken DT40 Tdp1-/-;hTDP1 cells + 20 nM CPT, ATP luminescence, 48 h; note: % is set by controls: 0 for no effect and ±100 for the full control effect; nearly all actives have a fitted effect of over 55% in size
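Cell growth measured by CellTiter-Glo luminescence after a minimum 48 h, 37 C compound exposure with 20 nM CPT in Tdp1-knockout DT40 cells stably expressing hTDP1, seeded 400/well; qHTS titration format.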
ClpP mod – qHTS Assay for Activators of ClpP. ATP-dependent Clp protease proteolytic subunit (Bacillus subtilis (strain 168)), P80244. purified B. subtilis ClpP, FRET peptide cleavage, 20 min. Potency, µM (highest dose often 57.5 µM), without a hit: at the top dose activity change, negative = active. 340,000 tested, 1.9% active. AID 651965, 2013; active = well fitted falling curve with a large enough effect; inconclusive = small, poorly fitted or top-dose-only effect; inactive = no such curve, though single readings can be large or run the other way; note: the source files actives as falling curves though it sought activators and does not explain the sign; nearly all actives have a fitted effect of over 65% in size
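Purified B. subtilis ClpP, 10 microg/mL final in Tris/HCl pH8 with KCl, BSA, glycerol and Tween-20, cleaved an Abz/nitrotyrosine-quenched decapeptide. Fluorescence (ex 320, em 430) was read at 0 and 20 min at room temperature. Delta was normalized to 5.8 microM ADEP and DMSO/no-enzyme controls.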
The depositor's hits bear a star; u = inconclusive; x = not tested or not shown; [ ] = remark or other dose. An excerpt weighted towards active compounds, which were near 17% of everything screened. Unless noted, calls come from the whole dose curve; as a rule, active = well fitted curve in the direction sought with a large enough effect; inconclusive = small, poorly fitted or top-dose-only effect, or another doubt; inactive = no such curve, though single readings can be large; an effect the other way counts as inactive or inconclusive. Potency is the fitted concentration of half-maximal effect.

SMILES	TDP1 inh	TDP1 cell noCPT	TDP1 cell CPT	ClpP mod
CCCCNC(=O)C(CC)Sc1nc2ccccc2c(=O)n1Cc1ccco1 (centres undefined)	-5%	u	u	1%
O=C1CCCc2cc3c(cc21)CC1(C3)Cc2cc3c(cc2C1)C(=O)CCC3	4%	4.6µM*	3.7µM*	0%
CCc1ccc(NC(=O)CCn2nc(-c3ccccc3OC)c3c(C)cc(C)nc32)cc1	0%	21µM*	u	4%
C=Cc1cc(F)c(S(=O)(=O)N2CCN(S(=O)(=O)c3ccc4c(c3)OCCO4)CC2)cc1F	1%	x	x	x
Cc1ccc2[nH]c(C(=O)N3CCc4c(cnc(C)c4CNC(=O)c4ccccc4F)C3)cc2c1	x	-17%	19%[9.04 µM]	x
Cc1ccc(NC(=O)COC(=O)c2cccc(C)c2[N+](=O)[O-])cc1S(=O)(=O)N1CCCCC1	3%	u	16µM*	-5%
Cc1oc2ncn(CC(C)C)c(=O)c2c1C(=O)N(CCN(C)C)Cc1ccccc1	2%	-9%	-22%	1%
COc1ccc(NC(=O)CCCN2C(=O)C(c3ccccc3)Oc3cccnc32)c(OC)c1 (centres undefined)	1%	23µM*	18µM*	0%
Cc1nc2cc(-c3ccccc3)nn2c(C)c1CCC(=O)Nc1ccc(F)cc1F	7%	12µM*	10µM*	-26%
COC(=O)[C@H](CC(C)C)N1Cc2cc(OC)cc(OC)c2-c2ccccc2S1(=O)=O	0%[56.1 µM]	16µM*	u	5%
COc1ccc(C)cc1-n1c(-c2ccc(Cl)cc2)cc2c1CC(C)(C)CC2=O	7%	15µM*	u	-10%
COc1cc2[nH]c(=O)n(CCC(=O)N3CCC(N4CCCCC4)CC3)c(=O)c2cc1OC	2%	-5%	2%	32µM*
Cc1cccc2sc(NNC(=O)C3COc4ccccc4O3)nc12 (centres undefined)	8%	u	u	-1%
Cc1nnc(SCc2ccc(Cl)cc2Cl)[nH]c1=O	3%	-16%	-12%	0%
O=C(NCCN1CCOCC1)c1ccccc1N1C(=O)[C@@H]2Cc3c([nH]c4ccccc34)C(c3ccc(F)cc3)N2C1=O (some centres undefined)	x	u	15µM*	-7%
O=C(O)C1CCC(NSc2ccccc2[N+](=O)[O-])CC1 (centres undefined)	6%	2.6µM*	2.9µM*	1%
O=C(OCC(=O)N1CCN(C(=O)c2ccco2)CC1)c1ccccc1NCCO	45µM*	2%	-10%	-23%
CN1CCN(C(=O)C2CCN(c3ncc(C(F)(F)F)cc3Cl)CC2)CC1	-5%	21µM*	u	x
CCCN=C(C)c1c(-c2ccccc2)[nH]n(-c2nc3ccccc3s2)c1=O	0%	26µM*	u	148%
CCc1cc(C(=O)N2CCOc3ccc(CN4CCN(Cc5ccccn5)CC4)cc3C2)no1	x	-16%	1%[9.04 µM]	x
COc1ccc2c(c1)CC(NC(=O)Nc1cc(Cl)ccc1OC)CO2 (centres undefined)	5%	u	23µM*	6%
O=C(CSc1ccc(Cl)cc1)N1CCN(c2ncc(C(F)(F)F)cc2Cl)CC1	-3%	u	u	-4%
O=c1ncccn1[C@@H]1O[C@H](CO)C(O)[C@@H]1O (some centres undefined)	3%	x	x	x
CC1=CC2=NC(=O)CC(C)(C(=O)N(CC(=O)NC(C)(C)C)C3CCCC3)N2C=C1 (centres undefined)	2%	-6%	-21%	32µM*
Cc1coc2c(C)c3oc(=O)c(CCC(=O)NCCc4ccc(Cl)cc4)c(C)c3cc12	7%	12µM*	u	-17%
SMILES	TDP1 inh	TDP1 cell noCPT	TDP1 cell CPT	ClpP mod
O=C1c2ccccc2C(=O)N1CC1c2ccccc2CCN1S(=O)(=O)c1cnc[nH]1 (centres undefined)	3%	1%	2%	-1%
Cc1ccc(C(=O)N/C(=C\c2cn(C)c3ccccc23)C(=O)NCCN2CCOCC2)cc1	4%	-9%	27%	x
O=C(CN1CCN(c2ccc(O)cc2)CC1)Nc1cc(S(=O)(=O)N2CCCC2)ccc1Cl	7%	18µM*	u	-4%
COc1ccc(CC(C)CC(=O)NCCc2ccc(OC)c(OC)c2)cc1 (centres undefined)	x	u	-9%	0%
CC(C)(C)NCC(O)CON=C1c2ccccc2-c2ccccc21 (centres undefined)	0%	u	21µM*	x
COc1ccc(-c2nnc(C3CCN(S(=O)(=O)c4ccccc4)CC3)o2)cc1	x	u	u	-2%
c1nc2nc(Nc3ccc(N4CCOCC4)cc3)nc(NC3CCCCC3)c2[nH]1	25%	x	x	x
COc1cc(-c2nnc(SCC3(c4ccc(Br)cc4)OCCO3)o2)cc(OC)c1OC	-1%	u	16µM*	28µM*
Cc1nnc(-c2cccc(Br)c2)c2cn(-c3ccc(Br)cc3)nc12	4%	15µM*	u	1%
CC(C)(C)NCc1cc(Cl)ccc1OCc1cccs1	-1%	u	15µM*	1%
Cc1noc(C)c1C(=O)N1CCN(c2ccc(OCc3ccccc3)cc2)CC1	x	16µM*	15µM*	-3%
CCOc1ccc(NC(=O)CN(C)C(=O)c2ccc(N3CCCCC3)c([N+](=O)[O-])c2)cc1OCC	-4%[0.505 µM]	u	u	-2%
N[C@H](C(=O)O)c1ccc(O)c(C(=O)O)c1	14%[56.1 µM]	7%	25%	x
Cc1ccc(C)c(NC(=O)CN2C(=O)C3(SCC(=O)N3c3ccc(C)c(C)c3)c3ccccc32)c1 (centres undefined)	3%	18µM*	u	-2%
CN1CCN(c2ccc(-c3cccc(NC(=O)COc4ccccc4)c3)nn2)CC1	x	21µM*	u	2%
COc1cc(/C=C/[N+](=O)[O-])ccc1OC(=O)c1cc2ccccc2oc1=O	x	26µM*	u	x
O=C(CSc1nnc(C2CC2)n1Cc1ccco1)NCC(F)(F)F	0%	3%	19%	-1%
COCCN1C[C@@H](CO)O[C@@H](n2cnc3c(N4CCN(c5ccccc5)CC4)ncnc32)C1	x	u	-17%	1%
O=C(NCc1ccco1)c1cccc(Br)c1	x	-8%	-3%	1%
COc1cc(=O)n2c(c1C(=O)N(C)Cc1nonc1C)CCN(Cc1ccc(F)cc1)CC2	x	-15%	6%[9.04 µM]	x
CCc1cc(C(=O)NC2CCCc3c2cnn3-c2ccc(F)cc2F)no1 (centres undefined)	x	18µM*	21µM*	-1%
Nc1nc2ccc(Cl)cc2cc1C(=O)NC1CC1	x	-16%	-9%	5%
COc1cccc(-c2nc(C(=O)NCC3CCCO3)cc3c2[nH]c2ccccc23)c1 (centres undefined)	x	2.3µM*	2.6µM*	4%
O=C(COC(=O)/C=C/c1ccco1)NCCN1C(=O)CSC1=O	x	29%	2%	0%
CCN(CC)C(=O)[C@H]1CC(CC(=O)NCc2cccc(C(F)(F)F)c2)C(=O)N2CCc3c([nH]c4ccc(OC)cc34)[C@]12C (some centres undefined)	2%[56.1 µM]	15µM*	16µM*	0%
Cc1nn(Cc2ccccc2Cl)c(Cl)c1/C=C/C(=O)OCC(=O)NC(N)=O	0%	2.3µM*	u	-5%
